This passage reports inhibition results from PubChem BioAssay AID602281 (The Scripps Research Institute Molecular Screening Center, 2012).

Several values for one entry are separate records, joined by “and”; a condition that tells them apart may be missing. Equal values may be shown once. The campaign covered roughly 360,000 compounds. About 2,900 (0.81%) were called active.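 The calls were made as follows: active = inhibition above the mean inhibition across every tested compound plus 3 SD (cut at about 22% in these data); inactive = the rest.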 What follows is part of a selection rich in actives, with near analogues and random picks from the rest. Where a structure was tested more than once in an assay, its records may differ in their call.

This assay deals with Perilipin-5 (Homo sapiens) + 1-acylglycerol-3-phosphate O-acyltransferase ABHD5 (Homo sapiens) (UniProt Q00G26+Q8WTS1). The assay can be described thus: blockers of ABHD5 binding to perilipin-5 – cell lysate, split luciferase complementation, luminescence, primary screen (AID 602281).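 Also: 0% = DMSO only wells and the 100% control is not disclosed.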 As to conditions: Split G. princeps luciferase complementation, 4 h, at 4 µM, stronger effect = higher value.
Chain of Perilipin-5 (Homo sapiens) + 1-acylglycerol-3-phosphate O-acyltransferase ABHD5 (Homo sapiens) (Q00G26 whole entry, looked up): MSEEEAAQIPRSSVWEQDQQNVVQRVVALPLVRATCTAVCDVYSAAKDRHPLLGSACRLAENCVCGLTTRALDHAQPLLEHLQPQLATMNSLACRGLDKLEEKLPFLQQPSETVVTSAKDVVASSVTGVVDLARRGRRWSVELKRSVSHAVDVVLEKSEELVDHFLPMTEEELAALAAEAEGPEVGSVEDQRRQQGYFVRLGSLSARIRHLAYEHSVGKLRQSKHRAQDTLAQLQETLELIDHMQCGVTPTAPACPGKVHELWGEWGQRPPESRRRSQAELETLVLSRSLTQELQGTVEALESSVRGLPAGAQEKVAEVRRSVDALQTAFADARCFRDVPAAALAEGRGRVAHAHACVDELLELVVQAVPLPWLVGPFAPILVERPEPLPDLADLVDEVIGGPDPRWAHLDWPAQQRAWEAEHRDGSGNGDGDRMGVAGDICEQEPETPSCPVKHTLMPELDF
Chain of Perilipin-5 (Homo sapiens) + 1-acylglycerol-3-phosphate O-acyltransferase ABHD5 (Homo sapiens) (Q8WTS1 whole entry, looked up): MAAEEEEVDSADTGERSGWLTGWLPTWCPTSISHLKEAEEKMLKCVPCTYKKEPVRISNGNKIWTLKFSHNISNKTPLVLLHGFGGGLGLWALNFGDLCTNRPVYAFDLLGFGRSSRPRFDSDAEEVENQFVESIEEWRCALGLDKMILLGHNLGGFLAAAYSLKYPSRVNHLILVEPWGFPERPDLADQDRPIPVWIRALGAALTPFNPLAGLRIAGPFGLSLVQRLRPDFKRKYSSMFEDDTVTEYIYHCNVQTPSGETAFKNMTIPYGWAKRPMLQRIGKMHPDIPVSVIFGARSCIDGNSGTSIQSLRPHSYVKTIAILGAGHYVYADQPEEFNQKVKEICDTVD
Regarding `Nc1cc(N2CCCCCC2)c2nonc2c1[N+](=O)[O-]`, the inhibition was 3.02% (inactive).

As for `Cc1cc(C)nc(S/C=C/C(=O)c2ccccc2)n1`, the inhibition is 65.4% (active).

Turning to `CN(C)c1cccc(C(=O)N2CCC(n3nccc3NC(=O)C3CCOC3)CC2)c1` (configuration not stated), the inhibition is -0.66% (inactive).

On to `CCc1ccccc1NC(=O)c1cc(-c2ccc3c(c2)OCO3)on1`, for which the inhibition is -4.14% (inactive).

`COc1ccc([N+](=O)[O-])cc1N(CC(=O)Nc1ccccc1C(=O)N1CCOCC1)S(C)(=O)=O`: the inhibition is -1.59% (inactive).

As for `O=C(CSc1nc(C2CC2)nc2ccccc12)Nc1cccc(O)c1`, the inhibition was -2.61% (inactive).

For `c1ccc(CCC2=NCCn3cccc32)cc1`, the inhibition is 16.9% (inactive) and 27.5% (active).

Regarding `CC(=O)OCCOCn1cnn2c(=O)c(Br)c(C)nc12`, the inhibition is -1.92% (inactive).

For `Cc1cc(C)nc(SCc2nnc(SCC(=O)Nc3ncc(C)s3)n2Cc2ccco2)n1`, the inhibition was 19.3% (inactive).

For `O=[N+]([O-])/C=C/c1ccc2c(ccn2Cc2ccccc2)c1`, the inhibition was 92% (active).

Regarding `CC1=CC(C)(C)Nc2ccc(OC(=O)CN3C(=O)C4CCCCC4C3=O)cc21` (configuration not stated), the inhibition was 75% (active).

For the compound `COc1ccc(N(Cc2cc3ccc(C)cc3[nH]c2=O)S(=O)(=O)c2ccccc2)cc1`, the inhibition is -3.39% (inactive).

Take `O=NN(CCCl)C(=O)NCCc1cccc[n+]1[O-]`: the inhibition is 1.74% (inactive).

Turning to `Cc1cccc(CN2CCN(C3CN(Cc4cn(Cc5ccccc5F)nn4)S(=O)(=O)C3)CC2)c1` (configuration not stated), the inhibition is 5.46% (inactive).

As for `COc1ccc(CN(C)Cc2nc3cc(OC)c(OC)cc3c(=O)[nH]2)c(OC)c1`, the inhibition is 3.55% (inactive).

Regarding `CCCC/C(C)=N/NC(=O)NC1CCCCC1`, the inhibition was -3.36% (inactive).

`Cc1[nH]c(=O)c(C(=O)/C=C/c2ccccc2)c2c1CCCC2`: the inhibition is 32.6% (active).

In the case of `COCCNC(=O)Nc1ccc2nc(-c3ccco3)c(-c3ccco3)nc2c1`, the inhibition is 22.6% (active).

For the compound `Nn1c(SCc2ccccc2)nnc1C1CCCCC1`, the inhibition is 7.84% (inactive).

Regarding `O=C(COC(=O)c1cnccn1)Nc1cccc2ccccc12`, the inhibition was -5.15% (inactive).

For the compound `O=C(CNC(=O)C12CC3CC(CC(C3)C1)C2)OCC(=O)N1CCCCC1`, the inhibition is -6.36% (inactive).

For `O=C(O)c1ccc(S(=O)(=O)N2CCC(Cc3ccccc3)CC2)cc1`, the inhibition is -8.86% (inactive).

Take `Fc1ccc(CNCc2ccc(Br)cc2)cc1`: the inhibition was 3.28% (inactive).

Consider `Nc1ccc2nc3c(=O)[nH]c(=S)[nH]c3nc2c1`, for which the inhibition was 35% (active).

Take `Cc1cc(C)n(CC(C)NCc2c(C(=O)N3CCOCC3)nc3c(C)cccn23)n1` (configuration not stated): the inhibition is 1.11% (inactive).

Turning to `CC(C=Cc1ccccc1)=NNS(=O)(=O)c1ccc([N+](=O)[O-])cc1`, the inhibition is 1.47% (inactive).

Consider `CCOC(=O)[C@]12CCCC=C1N(Cc1ccc3c(c1)OCO3)C(=O)[C@H](CC(=O)N1CCN(C(=O)c3ccco3)CC1)C2`, for which the inhibition is 5.36% (inactive).

For the compound `C=CCN(c1ccc(C(N)=O)cc1)S(C)(=O)=O`, the inhibition is 0.17% (inactive).

In the case of `CC1CCCC(NC(=O)COC(=O)c2ccccc2C(=O)N(C)C2CCCCC2)C1C` (configuration not stated), the inhibition was 1.5% (inactive).

Turning to `Cn1sc(=O)c2cc(S(=O)(=O)NC3CC3)ccc21`, the inhibition was 43.1% (active).

For `CSc1nccc(NC(=O)c2ccc(C(C)(C)C)cc2)n1`, the inhibition was -0.98% (inactive).

Take `Cc1c(CN2CCC(CO)(CCOc3ccccc3)CC2)[nH]c2ccc(Cl)cc12`: the inhibition is 22.5% (active).

As for `CCN(C(=O)c1ccc(Br)cc1)c1ccccc1`, the inhibition was 0.98% (inactive).

Turning to `CC1(C(=O)NS(=O)(=O)c2ccc(C#N)cc2)CCN1C(=O)c1ccc(C2CCCCC2)cc1` (configuration not stated), the inhibition is -0.02% (inactive).

`CCCCN(CC)CCCNC(=O)c1ccc(CSc2nc3ccncc3[nH]2)cc1`: the inhibition is -1.26% (inactive).

For the compound `CCN(CCCNC(=O)c1ccc2c(c1)NC(=O)CN2C)c1cccc(C)c1`, the inhibition is 76.6% (active).

Consider `O=C(Cc1ccccn1)c1ccc(O)cc1O`, for which the inhibition was -1.78% (inactive).

In the case of `O=C(NC1CCCCCCC1)c1cccs1`, the inhibition is -5.96% (inactive).

As to `C#CCOCCOCCOCCNc1nc(N2CCN(C(=O)C([C@@H](C)O)n3cc([C@@H](N)CCCCN)nn3)CC2)nc(N2CCN(C(=O)[C@H](CCCCN)n3cc(CN)nn3)CC2)n1` (some centres not stated), the inhibition is 8.85% (inactive).

For `CC(C)[C@H](NC(=O)c1ccc(F)cc1)C(=O)OCC(=O)NC(=O)c1cccn1C`, the inhibition is -4.59% (inactive).

Take `CC1CCCCC1NC(=O)CSc1nnc(-c2ccncc2)n1CCCN(C)C` (configuration not stated): the inhibition was 3.79% (inactive).

Consider `Cc1ccc(/C=C/C(=O)OCC(=O)NCc2ccc(Cl)cc2)o1`, for which the inhibition was 5.48% (inactive).

Take `COc1ccc(S(=O)(=O)N2CCN(C(=O)NC3CCCCC3)CC2)cc1`: the inhibition was -2.23% (inactive).

Consider `COc1ccc(NC(=O)CN(C)C(=O)/C=C/c2cn(Cc3ccccc3)nc2-c2cccnc2)cc1`, for which the inhibition was 0.58% (inactive).

Take `CCCCN1C(N)=NC[C@@H]1CC1CCCCC1`: the inhibition is 10.6% (inactive).

On to `O=C(O)c1ccc2c(=O)n3c(nc2c1)/C(=C/c1ccc(Cl)c([N+](=O)[O-])c1)CC3`, for which the inhibition is 3.3% (inactive).

For `CC1(C)CC(=O)C=C(c2cccc3c2Oc2ccccc2S3)C1`, the inhibition is -12.2% (inactive).

As to `O=C(Cn1ncc(N2CCCC2)c(Br)c1=O)c1ccc(Cl)cc1`, the inhibition was 3.08% (inactive).

For the compound `CCN(CC)S(=O)(=O)c1cccc(-c2n[nH]c(=S)n2/N=C/c2ccc(C(=O)OC)cc2)c1`, the inhibition was -11.2% (inactive).

For `COc1ccc(CCNC(=O)c2ccc(CS(=O)(=O)c3ccc(Br)cc3)o2)cc1OC`, the inhibition is 5.5% (inactive).

With `O=C(NNC(=S)Nc1ccccc1)c1cccc(S(=O)(=O)N2CCOCC2)c1`, the inhibition is -0.88% (inactive).

On to `CCS(=O)(=O)Nc1ccc(C2=NN(S(=O)(=O)c3ccc(F)cc3)C(c3ccco3)C2)cc1` (configuration not stated), for which the inhibition is 29.4% (active).

Take `COc1cc(/C=C/CNC[C@H]2O[C@@H](n3cnc(C(N)=O)n3)[C@H](O)[C@@H]2O)ccc1O`: the inhibition is 9.45% (inactive).

Take `COc1ccccc1NC(=O)CSc1nnc(Cn2nnc(-c3ccccc3)n2)n1-c1ccccc1`: the inhibition is 7.76% (inactive).

In the case of `CC1=CC(C)(C)Nc2ccc(OC(=O)C(Cc3ccccc3)N3C(=O)C4CCCCC4C3=O)cc21` (configuration not stated), the inhibition is 47% (active).

`CCOc1ccc(NC(=S)NC(=O)/C=C/c2ccc(OC)cc2)c([N+](=O)[O-])c1`: the inhibition was 2.26% (inactive).

As to `O=c1cc(O)c(-c2cccc(C(F)(F)F)c2)c(Cl)[nH]1`, the inhibition was 1.03% (inactive).

A word on the inhibition: it is the change of the read-out against control, counted positive when it falls.
